Most compounds without a hit are left out; they make up all but 2.2% or so of the library.
Nrf2 ARE act – Nrf2 pathway activation | AREc32 ARE-luciferase reporter (MCF7-derived line), luminescence, 24 h | Potency, µM (titrated, usually from 46.1 µM), without a hit: at the top dose activation, hits mostly activators | 410,000 tested, 0.31% active | AID 624171; further: % of control where 0% means no effect; nearly all actives have a fitted effect of over 65% in size
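Luciferase luminescence (Steady-Glo, 30 min at room temperature) served as the read-out of ARE activation in AREc32 cells treated with compounds for 24 hr at 37 deg C.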
A549 tox – counter-screen for Nrf2 inhibitors: cytotoxicity in A549 cells; 390,000 tested, 0.16% active; A549 ARE-Fluc cells, CellTiter-Fluor viability, 18-24 h; Potency, µM (top dose mostly 46 µM), for the others: at the top dose activity change, negative = cytotoxicity, usual class: inhibitors; further: on the % scale 0 is the no-effect control and ±100 the full control effect
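Cytotoxicity counterscreen: CellTiter-Fluor fluorescence was measured in A549 ARE_Fluc cells after 18-24 h of compound exposure in a concentration series. The subsequent BugLite luminescent read reports ARE-luciferase activity.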
Pin1 inhibitor – human Pin1 inhibition | Q13526 | Pin1 FP peptide displacement, HiFluor488, 10 min | Potency, µM (titrated, usually from 115 µM), for inactives: at the top dose activity, negative = inhibition, actives largely listed as inhibitors | 390,000 tested, 0.009% active | AID 504891; active means well fitted inhibition curve with a large enough effect in the polarisation, with a control signal flat, not every such curve was filed as active; inconclusive means small, poorly fitted or top-dose-only effect, or effect the other way, or a change in a side signal; inactive means no such curve, though single readings can be large or run the other way; the % refers to the polarisation; further: on the % scale 0 is the no-effect control and ±100 the full control effect
Target sequence (Q13526 whole entry, looked up): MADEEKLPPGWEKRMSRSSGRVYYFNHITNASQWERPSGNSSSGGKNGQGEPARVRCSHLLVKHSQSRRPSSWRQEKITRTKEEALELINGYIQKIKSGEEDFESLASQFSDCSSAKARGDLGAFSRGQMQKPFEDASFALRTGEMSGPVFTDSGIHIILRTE
Nrf2 inh – blocks Nrf2 signaling; A549 ARE-Fluc reporter, luciferase luminescence, 18-24 h; Potency, µM (series often up to 46 µM), without a hit: at the highest dose activity change, negative = inhibition, actives largely listed as inhibitors; 360,000 tested, 2.1% active; AID 504444; further: on the % scale 0 is the no-effect control and ±100 the full control effect; nearly all actives have a fitted effect of over 60% in size
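Two sequential reads on A549 ARE_Fluc cells exposed to compound for 18-24 h: a CellTiter-Fluor fluorescence read for viability, then a luciferase luminescence read for Nrf2/ARE activity.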
* = called active by the depositor; ! = not active in a repeat. Unless noted, the call rests on the fitted dose curve; in most records, active means well fitted curve in the direction sought with a large enough effect; inconclusive means small, poorly fitted or top-dose-only effect, or another doubt; inactive means no such curve, though single readings can be large; an effect the other way counts as inactive or inconclusive. Potency means the concentration at half of the fitted maximal effect.

Screening COc1ccc(OC)c(S(=O)(=O)N2CCN(C(=O)c3cc(C4CC4)nn3-c3ccccc3)CC2)c1 returned Nrf2 ARE act 0%, A549 tox -9%, Pin1 inhibitor 3% and Nrf2 inh 26µM*.
NNC(=O)c1oc2nc(-c3ccccc3)cc(-c3ccccc3)c2c1N was read as Nrf2 ARE act 1%, A549 tox 18%, Pin1 inhibitor 12% and Nrf2 inh inconclusive.
`COc1ccc(C2=Nn3c(nnc3-c3ccccc3Cl)SC2)cc1OC1CCCC1` gave Nrf2 ARE act -1%, A549 tox -17%, Pin1 inhibitor 15% and Nrf2 inh 16µM*.
For CC(C)(CNc1ccc(S(=O)(=O)C(F)(F)F)cc1[N+](=O)[O-])N1CCOCC1 the results were Nrf2 ARE act -1%, A549 tox 1%, Pin1 inhibitor 5% and Nrf2 inh 23µM*.
Screening O=C(CSc1ncccn1)Nc1ccc(Cl)c(S(=O)(=O)N2CCOCC2)c1 returned Nrf2 ARE act 0%, A549 tox 4%, Pin1 inhibitor -3% and Nrf2 inh -12%.
For CCC(Sc1nc2cc3c(cc2c(=O)n1CCCCCC(=O)NCc1ccc2c(c1)OCO2)OCO3)C(=O)NCCCOC (stereo not given) the results were Nrf2 ARE act 2%, A549 tox -3% and Pin1 inhibitor 1%.
Screening Cc1ccccc1S(=O)(=O)Cc1ccc(C(=O)NC2CC2)o1 returned Nrf2 ARE act 0%, A549 tox inconclusive, Pin1 inhibitor 0% and Nrf2 inh 21µM*.
`CSc1nc2nccc(-c3ccc(Oc4ccccc4)cc3)n2n1` gave Nrf2 ARE act 0%, A549 tox 2%, Pin1 inhibitor 1% and Nrf2 inh 18µM*.
For COc1ccc(C2Nc3ccccc3C(=O)N2Cc2ccccc2)cc1COc1ccc(Cl)cc1 (stereo not given) the results were A549 tox -1%, Pin1 inhibitor 8% and Nrf2 inh -15%.
`CCC(=O)NC(c1ccco1)c1cc(Cl)c2cccnc2c1O` (stereo not given) gave Nrf2 ARE act 2%, A549 tox inconclusive, Pin1 inhibitor 0% and Nrf2 inh 9.2µM*!.
`Cc1cccc2sc(N(Cc3cccnc3)C(=O)CCS(=O)(=O)c3ccccc3)nc12` gave Nrf2 ARE act 22µM*, A549 tox 4% and Pin1 inhibitor 76%.
`O=[N+]([O-])c1ccc(C[n+]2ccccc2)cc1` gave Nrf2 ARE act 0%, A549 tox 0%, Pin1 inhibitor -12% and Nrf2 inh 21µM*.
For CC(=O)c1ccc(S(=O)(=O)N2CCN(C(=O)c3ccc(-n4nc(C)c(Cl)c4C)cc3)CC2)cc1 the results were Nrf2 ARE act 0%, A549 tox 0%, Pin1 inhibitor -1% and Nrf2 inh 26µM*.
`NC(=O)C1CCN(c2ncc(-c3ccc4c(c3)OCO4)s2)CC1` gave Pin1 inhibitor -12%.
`O=C(C1=C[C@@H](c2csc3ccccc23)C[C@@H](OCc2ccc(CO)cc2)O1)N1CCN(Cc2ccccc2)CC1` gave Nrf2 ARE act 6%, A549 tox -15%, Pin1 inhibitor inconclusive and Nrf2 inh 16µM*.
`O=C(CSc1nnc(Cn2nnc3ccccc32)o1)Nc1cccc(Cl)c1` gave Nrf2 ARE act 0%, A549 tox -9%, Pin1 inhibitor -2% and Nrf2 inh 15%.
`COc1ccc(Nc2nc(N3CCCC3)nc3ccccc23)c(OC)c1` gave Nrf2 ARE act 23%, A549 tox 18µM*, Pin1 inhibitor 9% and Nrf2 inh inconclusive.
Cc1ccc2nc(COc3cccc(NC(=O)COc4ccc(F)cc4)c3)cc(=O)n2c1 was read as Nrf2 ARE act 3%, A549 tox 0% and Pin1 inhibitor inconclusive.
Nc1c(N2CCCC2)cc(Cl)c2nonc12 was read as Nrf2 ARE act 1%, A549 tox inconclusive, Pin1 inhibitor inconclusive and Nrf2 inh 16µM*.
Screening Cc1cc(C)nc(SCc2ccc(C(=O)N/N=C/c3cccc(O)c3O)cc2)n1 returned Nrf2 ARE act 0%, A549 tox -2%, Pin1 inhibitor -2% and Nrf2 inh inconclusive.
`O=c1c2[nH]c3ccccc3c2ncn1CCC1=CCCCC1` gave Nrf2 ARE act 3%, A549 tox -10%, Pin1 inhibitor -3% and Nrf2 inh 30%.
`CC1(O)c2ccccc2C(=O)N1CCc1ccccc1F` (stereo not given) gave Nrf2 ARE act 7.1µM*, A549 tox 4%, Pin1 inhibitor 7% and Nrf2 inh inconclusive.
COc1ccc(C2c3[nH]c4ccc(OC)cc4c3CCN2C(=O)Nc2ccccc2)cc1 (stereo not given) was read as Nrf2 ARE act 0%, A549 tox inconclusive, Pin1 inhibitor -1% and Nrf2 inh 15µM*.
`CCNC(=O)C1(C)CCN(C(=O)c2ccc(C)c(F)c2)C1` (stereo not given) gave Nrf2 ARE act 1%.
Cc1ccc(S(=O)(=O)c2c(C)nn(C(C)(C)C)c2OC(=O)C2CCCC2)cc1 was read as Nrf2 ARE act 0%, A549 tox -20%, Pin1 inhibitor inconclusive and Nrf2 inh 21µM*.
For CCOC(=O)N1CCN(C(=O)C2CCCN(S(=O)(=O)c3ccc(OCC)cc3)C2)CC1 (stereo not given) the results were Nrf2 ARE act -1%, A549 tox -5%, Pin1 inhibitor -1% and Nrf2 inh inconclusive.
CCOc1cc(CNCCSc2nnnn2-c2ccccc2)cc(Cl)c1OC was read as Nrf2 ARE act 3%, A549 tox 7%, Pin1 inhibitor inconclusive and Nrf2 inh -12%.
For Clc1ccc(C=Cc2ccccn2)cc1 the results were Nrf2 ARE act 8.9µM*, A549 tox 3%, Pin1 inhibitor -5% and Nrf2 inh inconclusive.
CC1C(=O)N(Cc2ccccc2F)c2ccccc2N1C(=O)c1c(F)cccc1F (stereo not given) was read as Nrf2 ARE act 0%, A549 tox 1%, Pin1 inhibitor 0% and Nrf2 inh inconclusive.
For O=C(CN1CCOCC1)Nc1nc(-c2ccccc2)cs1 the results were Nrf2 ARE act 4%, A549 tox 1%, Pin1 inhibitor 0% and Nrf2 inh 16%.
CCc1sc(-c2cc3cccc(OC)c3oc2=O)nc1-c1cc(C)ccc1C was read as A549 tox 5%, Pin1 inhibitor -3% and Nrf2 inh -11%.
`COc1cc(-c2ccc3ncnc(NCc4cccs4)c3c2)cc(OC)c1OC` gave A549 tox -8%, Pin1 inhibitor 31% and Nrf2 inh -17%.

Bioassay records (PubChem)
